The nature of experiment [1]: qHTS RealTime-Glo MT Cell Viability Assay in HEK293 cells - 0 hour (AID 1224880). Note: top concentration of the series differs between compounds; nearly all actives have a fitted effect of over 45% in size. The procedure, abridged:
(§1)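 Luminescence readout at each listed time point; HEK293, 600 cells/well, RealTime-Glo MT reagent added with cells; compounds pinned (23 nL in DMSO) after 5 h at 37 C; continuous culture at 37 C.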
For orientation: In qHTS, concentration-response curves come from the screen itself.

Experiment [2] can be described thus: A CellTox Green Cytotoxicity Assay to monitor cytotoxicity in HEK293 cells - 32 hour (AID 1224881). Note: nearly all actives have a fitted effect of over 40% in size. Note: potency is the fitted concentration of half-maximal effect. Put shortly:
(§2)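 Read-out: fluorescence of a cell-impermeant cyanine dye staining DNA of dead cells, proportional to cytotoxicity. HEK293, 600 cells/well with reagent, compound (23 nL DMSO) added after 5 h; reads at 0, 8, 16, 24, 32, 40 h.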

Experiment [3] is described as follows: A CellTox Green Cytotoxicity Assay to monitor cytotoxicity in HepG2 cells - 0 hour (AID 1224882). Note: nearly all actives have a fitted effect of over 35% in size. Put shortly:
(§3)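 HepG2, 600 cells/well premixed w/ CellTox Green; 5 h settle, 37 C/5% CO2; pintool cpd add (DMSO); 37 C, 40 h; fluorescence read at 0, 8, 16, 24, 32, 40 h.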

A short description of experiment [4]: A CellTox Green Cytotoxicity Assay to monitor cytotoxicity in HEK293 cells - 8 hour (AID 1224884). Note: nearly all actives have a fitted effect of over 35% in size. Put shortly: as §2
A short description of experiment [5]: qHTS RealTime-Glo MT Cell Viability Assay in HepG2 cells - 16 hour (AID 1224885). Note: nearly all actives have a fitted effect of over 50% in size. Put shortly: (§4)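 Cell number in HepG2 cultures estimated from NanoLuc luminescence generated by metabolic reduction of a prosubstrate by living cells. The homogeneous, nonlytic format allowed repeated reads at 0, 8, 16, 24, 32 and 40 h of compound exposure.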
Experiment [6] in a line: qHTS RealTime-Glo MT Cell Viability Assay in HEK293 cells - 24 hour (AID 1224886). Note: nearly all actives have a fitted effect of over 50% in size. Note: potency is the fitted concentration of half-maximal effect. Put shortly: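 Homogeneous bioluminescent viability format in HEK293 cells (600 cells/well). Following 5 h at 37 C/5% CO2, 23 nL compound was pintooled; the signal was measured repeatedly during 40 h incubation.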
Experiment [7] is described as follows: qHTS RealTime-Glo MT Cell Viability Assay in HEK293 cells - 8 hour (AID 1224887). Note: nearly all actives have a fitted effect of over 50% in size. Note: potency is the fitted concentration of half-maximal effect. The procedure, abridged:
as §1

A short description of experiment [8]: A CellTox Green Cytotoxicity Assay to monitor cytotoxicity in HEK293 cells - 16 hour (AID 1224888). Note: nearly all actives have a fitted effect of over 35% in size. The procedure, abridged:
as §2

The nature of experiment [9]: qHTS RealTime-Glo MT Cell Viability Assay in HepG2 cells - 0 hour (AID 1224889). Note: nearly all actives have a fitted effect of over 50% in size. The procedure, abridged:
as §4

Experiment [10] in a line: A CellTox Green Cytotoxicity Assay to monitor cytotoxicity in HepG2 cells - 8 hour (AID 1224890). Note: nearly all actives have a fitted effect of over 45% in size. The procedure, abridged: as §3
Experiment [11] is described as follows: qHTS assay to identify small molecule antagonists of the estrogen receptor alpha (ER-alpha) signaling pathway using the BG1 cell line in the presence of 0.1 nM 17-beta-estradiol - cell viability counter screen (AID 1259241). Note: nearly all actives have a fitted effect of over 40% in size. Put shortly: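 VM7Luc4E2 cells (endogenous ER-alpha, 4×ERE-luciferase), hormone-starved 5 days in charcoal-stripped FBS, were treated with compounds plus 0.1 nM 17beta-estradiol for 22 hr at 37C; viability read in same wells as CellTiter-Fluor live-cell protease fluorescence.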

Experiment [12] can be described thus: qHTS assay to identify small molecule antagonists of the androgen receptor (AR) signaling pathway using the MDA cell line in the presence of 0.5 nM R1881 - cell viability counter screen (AID 1259242). Note: nearly all actives have a fitted effect of over 45% in size. Note: potency is the fitted concentration of half-maximal effect. The procedure, abridged:
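Live-cell protease fluorescence, CellTiter-Fluor, 30 min at 37C. Cells: MDA-kb2, 3,000/well, preincubated 5 hr. Compounds plus 0.5 nM R1881 final, 16 hr, 37C, 0% CO2.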

Experiment [13] has as its target Androgen receptor (Homo sapiens) (UniProt P10275). Put plainly: qHTS assay to identify small molecule antagonists of the androgen receptor (AR) signaling pathway using the MDA cell line in the presence of 0.5 nM R1881 (AID 1259243). Note: nearly all actives have a fitted effect of over 50% in size. Note: potency is the fitted concentration of half-maximal effect. The procedure, abridged: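 MDA-kb2, MMTV-luc (AR/GR elements); 3,000 cells/well; cpd + 0.5 nM R1881 final; 16 hr 37C, 0% CO2; ONE-Glo 30 min RT; luminescence.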

In experiment [14] the target is Estrogen receptor (Homo sapiens) (UniProt P03372). Put plainly: qHTS assay to identify small molecule antagonists of the estrogen receptor alpha (ER-alpha) signaling pathway using the BG1 cell line in the presence of 0.1 nM 17-beta-estradiol (AID 1259244). Note: nearly all actives have a fitted effect of over 50% in size. Note: potency is the fitted concentration of half-maximal effect. Put shortly:
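Luminescence after ONE-Glo (30 min, room temperature) measured ERE-luciferase activity in VM7Luc4E2 cells treated 22 h with compound and 0.1 nM final 17beta-estradiol as stimulator.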

A short description of experiment [15]: qHTS assay to identify small molecule HDAC inhibitors (AID 1259364). Note: potency is the fitted concentration of half-maximal effect.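 Note: wild-type HCT-116 cells with endogenous class I/II HDAC activity; nearly all actives have a fitted effect of over 45% in size.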 Put shortly:
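HCT-116 (wild type), 1,500 cells/well, overnight; compound 2 hr 37C 5% CO2; HDAC-Glo I/II reagent 30 min RT; luminescence readout.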

A short description of experiment [16]: qHTS assay to identify small molecule HDAC inhibitors - cell viability counter screen (AID 1259365). Put shortly:
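Wild-type HCT-116 cells were seeded at 1,500 per well, incubated overnight at 37 C, then exposed to compounds in DMSO for 2hr. Viability was read by CellTiter-Glo luminescence after 30min at room temperature.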

Experiment [17] is described as follows: qHTS assay to identify small molecule agonists of the sonic hedgehog signaling (Shh) pathway - cell viability counter screen (AID 1259366). Note: nearly all actives have a fitted effect of over 50% in size. Note: potency is the fitted concentration of half-maximal effect. Put shortly:
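NIH/3T3-derived 3T3 Gli1-Luc cells (stable Gli1-responsive firefly luciferase reporter) were seeded, rested 4 hr at 37 C/5% CO2, then exposed to compounds in DMSO for 24 hr; viability was read by CellTiter-Fluor fluorescence in the same wells.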

Experiment [18] can be described thus: qHTS assay to identify small molecule antagonists of the sonic hedgehog signaling (Shh) pathway - cell viability counter screen (AID 1259367). Note: nearly all actives have a fitted effect of over 55% in size. Note: potency is the fitted concentration of half-maximal effect. Put shortly:
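CellTiter-Fluor signal in conditioned medium-stimulated 3T3 Gli1-Luc cells, 23 hr compound exposure, 37C.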

A short description of experiment [19]: A CellTox Green Cytotoxicity Assay to monitor cytotoxicity in HepG2 cells - 32 hour (AID 1224883). Note: nearly all actives have a fitted effect of over 50% in size. The procedure, abridged:
as §3

Experiment [20] can be described thus: qHTS assay to identify small molecule phospholipidosis (PLD) inducers (AID 1259344; active = well fitted curve in the direction sought with a large enough effect; an effect the other way counts as inactive or inconclusive). The procedure, abridged: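 Accumulated phospholipid, stained red by LipidTOX during 24 h compound treatment of HepG2 cells at 37 C, is quantified from images as pit number and intensity, normalised per cell using Hoechst-stained nuclei.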

Values joined by “and” are separate entries in the source; they are usually repeats but may differ in a detail not shown here. Equal values may be shown once. Inconclusive results are not listed. More than one record can exist for a structure, and the calls need not agree. Active and inactive are the calls of the source. Unless noted, calls come from the whole dose curve; as a rule, active = well fitted curve in the direction sought with a large enough effect in the repeat runs; inconclusive = weak or mixed curves; inactive = no such curve, though single readings can be large; an effect the other way counts as inactive or inconclusive.

Androgen receptor (Homo sapiens), sequence (P10275 whole entry, looked up): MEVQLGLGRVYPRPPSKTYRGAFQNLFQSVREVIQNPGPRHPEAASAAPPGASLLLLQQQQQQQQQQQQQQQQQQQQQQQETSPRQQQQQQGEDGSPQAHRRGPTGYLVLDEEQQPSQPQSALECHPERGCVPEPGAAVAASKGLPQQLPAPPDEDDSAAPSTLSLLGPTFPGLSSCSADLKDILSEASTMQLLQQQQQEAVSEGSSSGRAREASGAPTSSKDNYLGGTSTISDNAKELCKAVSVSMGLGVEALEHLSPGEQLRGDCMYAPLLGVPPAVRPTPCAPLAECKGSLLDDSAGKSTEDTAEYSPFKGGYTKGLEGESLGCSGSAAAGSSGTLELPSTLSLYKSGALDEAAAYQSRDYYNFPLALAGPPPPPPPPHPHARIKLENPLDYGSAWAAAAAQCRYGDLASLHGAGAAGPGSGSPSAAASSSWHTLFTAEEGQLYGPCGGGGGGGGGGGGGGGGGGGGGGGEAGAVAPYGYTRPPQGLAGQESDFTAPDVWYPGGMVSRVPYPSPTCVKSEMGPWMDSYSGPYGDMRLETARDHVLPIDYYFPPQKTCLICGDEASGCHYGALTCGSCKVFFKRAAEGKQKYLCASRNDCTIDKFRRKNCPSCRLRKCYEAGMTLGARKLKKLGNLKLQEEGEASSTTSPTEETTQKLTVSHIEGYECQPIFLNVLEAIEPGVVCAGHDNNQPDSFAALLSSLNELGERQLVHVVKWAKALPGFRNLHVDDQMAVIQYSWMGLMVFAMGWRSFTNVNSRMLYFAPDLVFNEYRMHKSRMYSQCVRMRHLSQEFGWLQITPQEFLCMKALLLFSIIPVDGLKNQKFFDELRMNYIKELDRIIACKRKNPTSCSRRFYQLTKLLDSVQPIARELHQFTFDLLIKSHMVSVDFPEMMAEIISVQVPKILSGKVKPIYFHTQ
Estrogen receptor (Homo sapiens), sequence (P03372 whole entry, looked up): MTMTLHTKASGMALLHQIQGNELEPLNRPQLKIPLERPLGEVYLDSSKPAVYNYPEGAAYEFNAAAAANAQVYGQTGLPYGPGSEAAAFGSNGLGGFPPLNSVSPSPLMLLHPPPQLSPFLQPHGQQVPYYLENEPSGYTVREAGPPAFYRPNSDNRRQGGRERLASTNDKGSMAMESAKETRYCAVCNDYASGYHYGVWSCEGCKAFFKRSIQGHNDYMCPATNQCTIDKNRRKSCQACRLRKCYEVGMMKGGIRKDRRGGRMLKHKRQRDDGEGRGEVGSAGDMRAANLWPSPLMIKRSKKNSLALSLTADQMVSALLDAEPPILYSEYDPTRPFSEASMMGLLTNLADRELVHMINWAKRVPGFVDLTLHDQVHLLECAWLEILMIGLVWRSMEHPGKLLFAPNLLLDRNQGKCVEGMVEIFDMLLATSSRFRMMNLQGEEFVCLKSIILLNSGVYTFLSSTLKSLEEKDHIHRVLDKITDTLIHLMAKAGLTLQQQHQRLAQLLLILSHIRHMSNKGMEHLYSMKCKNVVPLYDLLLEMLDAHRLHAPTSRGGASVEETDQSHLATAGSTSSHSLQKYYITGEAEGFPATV

With `CCc1cccc(CC)c1N(COC)C(=O)CCl`, the Potency entry in [1], in experiment [2], in experiment [3], in experiment [4], in experiment [5] and in experiment [6] was “inactive” each time. In addition, the Potency entry in experiment [7], in experiment [8], in experiment [9], in [10], in experiment [11] and in [12] was “inactive” in each case. For the same compound, the Potency result in experiment [15] is “inactive”. The Potency in [13] was 23.5 µM (active) and 27.3 µM (active); in experiment [14], 47 µM (active); in experiment [17], 27.3 µM (active); in experiment [18], 59.1 µM (active). In addition, the compound was called inactive in [16].
On to `CCC(C)c1cc([N+](=O)[O-])cc([N+](=O)[O-])c1O` (stereo not drawn), for which the Potency entry in experiment [1], in experiment [2], in [3], in experiment [19], in [4] and in [5] was “inactive” each time. In addition, the Potency result in [6], in [7], in experiment [8], in experiment [9], in [10] and in experiment [15] was “inactive” each time. Moreover, the Potency entry in experiment [12] was “inactive and 15.4 µM (active)”; in [14] it was “inactive and 17.2 µM (active)”; in experiment [17], “inactive and 43.3 µM (active)”; in experiment [18], “inactive and 24.3 µM (active)”. Besides, the compound was classed as inactive in experiment [16].
As to `C#CCOS(=O)OC1CCCCC1Oc1ccc(C(C)(C)C)cc1` (stereo not drawn), the Potency entry in [1], in experiment [2], in experiment [3], in experiment [19], in experiment [4] and in experiment [8] was “inactive” throughout. In addition, the Potency result in experiment [9], in [10] and in experiment [11] was “inactive” in each case. The Potency is 15.5 µM (active) and 19.5 µM (active) in [6]; 17.4 µM (active) in [7]; 6.11 µM (active) in [12]; 8.64 µM (active) and 15.4 µM (active) in experiment [14]; 24.4 µM (active) and 54.5 µM (active) in experiment [17]; 21.7 µM (active) and 27.3 µM (active) in experiment [18]. Also, the compound was called inactive in experiment [16].
In the case of `CN(C)C(=O)Nc1ccc(Cl)cc1`, the Potency result in experiment [1], in experiment [2], in experiment [3], in [19], in experiment [4] and in experiment [5] was “inactive” throughout. For the same compound, the Potency entry in [6], in experiment [7], in experiment [8], in experiment [9], in experiment [10] and in experiment [11] was “inactive” each time. In addition, the Potency result in [12], in experiment [17] and in [18] was “inactive” throughout. Moreover, the result in [16] was inactive.
Take `C[C@]12CCC(=O)C[C@@H]1CC[C@@H]1[C@@H]2CC[C@]2(C)[C@@H](O)CC[C@@H]12`: the Potency entry in experiment [1], in experiment [3], in [19], in experiment [4], in [5] and in experiment [7] was “inactive” each time. For the same compound, the Potency result in experiment [8], in [10], in experiment [11], in experiment [12], in experiment [17] and in experiment [18] was “inactive” throughout. Also, the Potency in experiment [2] is 38.4 µM (active) and inactive; in [6], 21.6 µM (active). Further, the call in [20] and in experiment [16] was inactive.
For `Nc1ccc(-c2ccc(N)c(N)c2)cc1N`, the Potency result in experiment [1], in experiment [2], in [3], in [19], in experiment [4] and in experiment [5] was “inactive” each time. Moreover, the Potency entry in experiment [6], in experiment [7], in [8], in experiment [9], in experiment [10] and in experiment [11] was “inactive” throughout. Moreover, the Potency entry in [12] and in experiment [18] was “inactive” each time. Moreover, in experiment [15], the Potency was 54.3 µM (active). Also, the outcome in experiment [16] was inactive.
On to `CCCCCCCCOC(=O)c1ccccc1C(=O)OCCCCCCCC`, for which the Potency entry in [1], in experiment [2], in experiment [3], in experiment [4], in experiment [5] and in [6] was “inactive” each time. The Potency result in [7], in experiment [8], in experiment [9], in experiment [10], in experiment [11] and in [12] was “inactive” in each case. Further, the Potency result in [13], in [14], in [15], in [17] and in experiment [18] was “inactive” in each case. Further, the compound was called inactive in [20] and in experiment [16].
